Records with an inconclusive call do not appear. A call without a number means that no potency is given here. The source made the active and inactive calls. Calls follow the shape of the dose curve; as a rule, active = well fitted cell-killing curve with a large enough effect; inconclusive = small, poorly fitted or top-dose-only effect, or effect the other way, or another doubt; inactive = no such curve, though single readings can be large or run the other way.

Our source for the Potency values is PubChem BioAssay (NCATS).
Potency is read from the fitted curve at half-maximal effect.

A short description of this assay: Identifying Small Molecule Inhibitors of Pancreatic Cancer Stem Cells (Panc1, Adherent) (AID 1259362). The settings on record: Potency: viability; series mostly up to 46.1 µM. From the text:
Progenitor-like cancer cells, often referred to as cancer stem cells (CSC), are believed to be the drivers of therapeutic resistance and rapid recurrence. CSCs are postulated to reside in specific niches characterized by low oxygen tension, limited nutrient supply, and high redox load. Selectively targeting CSC, alone or in combination with cytotoxic agents, as a means to produce durable remissions is an appealing concept. Modeling these cells in in vitro setting is an important step in finding new therapies and/or targets. Multiple reports highlight that forcing cells in culture into 3-dimensionaly architectures (spheroids) re-establishes key progenitor-like transcriptional signatures. Pancreatic cancer is among the diseases with the most dismal outlook which is driven, largely, by recurance following front-line therapies. […] In hopes of deriving new insight into the targeting of these pancreatic CSCs we examined three established pancreatic cancer cell lines in cytotoxicity assays versus a collection of approved and investigational drugs. Importantly, we screened these lines as traditional monolayer (2D) and spheroid (3D) formats to gain an appreciation of agents with differential activity.
Multicellular tumor spheroids from Panc1, MiaPaCa-2, and the primary low-passage tissue culture line SB.06 were seeded in stem cell media (SCM) in nonadherent 6-well plates coated with hydrogel (Corning Life Sciences, Chelmsford, Mass) and pancreatic spheres generated for 14 days before screening. Cells were seeded into 1536-well solid-bottom white tissue culture treated Greiner Bio One Plates (789173-F) using a MultiDrop Combi (Thermofisher Scientific) dispenser and a small sterile cassette. One column was media alone to be used as a :"no cells" control. The plates were then covered with sterilized stainless steel gasketed lids from Kalypsys. After allowing cells to attach for 4 hours, 23 nL of test compound or control (negative control DMSO and positive control 9.2 uM Bortezomib-final) were added from a 1536-well polypropylene compound source plate to each well using a 1536 head pin tool from Kalypsys. Cells were then incubated for 48 hours at 37C, 95% relative humidity and 5% CO2. After 48 hours, plates were removed from the incubator and 3 uL of CellTiter-Glo (Promega) was added using an Aurora Flying Reagent Dispenser Bioraptor. Plates were incubated at room temperature for 10 minutes prior to reading the luminescence on the Viewlux (PerkinElmer). The relative luciferase units are used to calculate the percent activity using the activity of DMSO in the cells and no cells columns for normalization of no inhibition and full inhibition respectively.
Consider `Cn1cc(-c2ccc3nnc(Sc4ccc5ncccc5c4)n3n2)cn1`, for which the Potency result was “inactive”.

As to `COc1ccc2c(c1)CC[C@H]1[C@@H]2CC[C@]2(C)[C@@H](NCCCCCCN3C(=O)C=CC3=O)CC[C@H]12`, the Potency entry was “inactive”.

For the compound `CC(=O)NCCC(=O)N[C@@H](CCC(N)=O)C(=O)N[C@@H](CO)C(=O)N[C@@H](CCC(N)=O)C(=O)N[C@@H](CCC(N)=O)C(=O)N[C@H](C(=O)N[C@@H](Cc1ccccc1)C(=O)N[C@]1(C)CCCCCCC=CCCC[C@@](C)(C(=O)N[C@@H](CCC(N)=O)C(=O)N[C@@H](CC(N)=O)C(N)=O)NC(=O)[C@H](CC(C)C)NC(=O)[C@H](CC(C)C)NC(=O)[C@@H](CCCNC(=N)N)NC(=O)[C@H](Cc2c[nH]c3ccccc23)NC(=O)[C@H](CC(C)C)NC(=O)[C@H](CC(N)=O)NC1=O)[C@H](C)O`, the Potency entry was “inactive”.

Consider `CC(O)=C(C#N)C(=O)Nc1ccc(C(F)(F)F)cc1`, for which the Potency result is “inactive”.

As for `COc1cccc(OC)c1-c1cc(C(=O)NC2(C(=O)O)C3CC4CC(C3)CC2C4)nn1-c1ccnc2cc(Cl)ccc12` (stereo not drawn), the Potency result was “inactive”.

Turning to `COc1nc(C)cnc1NS(=O)(=O)c1cccnc1-c1ccc(-c2nnco2)cc1`, the Potency entry is “inactive”.

Consider `COc1c(C)cnc(Cn2cnc3c(Cl)nc(N)nc32)c1C`, for which the Potency was 0.0332 µM (active).

For the compound `CCOC(=O)[C@@H](N)CCC(=O)N[C@@H](CSCc1ccccc1)C(=O)N[C@@H](C(=O)OCC)c1ccccc1`, the Potency result was “inactive”.

`O=C(O)c1ccc(O)c2ncc(N3CCOCC3)cc12`: the Potency result was “inactive”.

`COc1ccc(CCN(C)CCCOc2ccc(S(=O)(=O)c3[nH]c4ccccc4c3C(C)C)cc2)cc1OC`: the Potency was 26.4 µM (active).

Regarding `COC(=O)Nc1ccc(-c2nc(N3CCOCC3)c3cnn(C4CCN(C(=O)OC)CC4)c3n2)cc1`, the Potency result is “inactive”.

With `COc1cc2c(cc1OC)CC(=O)N(CCCN(C)C[C@H]1Cc3cc(OC)c(OC)cc31)CC2`, the Potency entry is “inactive”.

Regarding `O=C(Nc1cccc(Cl)c1)Nc1ncc(CCNc2ncnc3ccsc23)s1`, the Potency is 18.7 µM (active).

As for `CN(C)CCN(C)C(=O)c1ccc(NC(=O)Nc2ccc(-c3nc(N4CCOCC4)c4ccn(CC(F)(F)F)c4n3)cc2)cc1`, the Potency is 14.8 µM (active).

As to `CNC(=O)c1cc(Oc2ccc(NC(=O)Nc3ccc(Cl)c(C(F)(F)F)c3)c(F)c2)ccn1`, the Potency is 20.9 µM (active).

Take `CC(C)(C)c1[nH]cnc1C=c1[nH]c(=O)c(=Cc2ccccc2)[nH]c1=O`: the Potency was 0.0187 µM (active).

As for `CCCCCCCCCCCCCC(=O)N[C@H](CO)[C@H](O)c1ccc([N+](=O)[O-])cc1`, the Potency entry was “inactive”.

`Cc1cccc(Nc2nc(N[C@@H]3CCCC[C@H]3N)ncc2C(N)=O)c1`: the Potency was 26.4 µM (active).
